Among all 52,000 compounds or so, about 4,300 (8.3%) were called active. The full list was thinned out, with actives kept by preference. Values without a mark were called inactive. Rule as the data show it: active = survival mostly below about 52% (no sharp cut-off); inactive = mostly above about 56%.

The test system of this assay is DeltatarO mutant. Briefly: growth inhibition of S. aureus wild type versus tarO mutant, primary screen, teichoic acid synthesis inhibitors, RN4220, OD600 (AID 463173). The conditions noted are these: OD600, 18 h, active compounds read low, screened at 18.75 µg/mL (by protocol).
`CC(CCc1ccccc1)NC(=O)CSc1n[nH]c(-c2ccccc2Cl)n1` (centres undefined): the survival was 54%. Take `Cc1cc(C(=O)O)c(CN2CCCC2)o1`: the survival was 74% (active). `COc1cccc(NC(=O)C(=O)NCCc2csc(-c3ccc(C(F)(F)F)cc3)n2)c1`: the survival was 94%. The result for `COc1ccccc1NC(=O)c1oc2ccccc2c1NC(=O)c1c(F)cccc1F` reads 51%; that for `O=C(COc1ccc(S(=O)(=O)NC2CCCCC2)cc1)Nc1ccc(C(F)(F)F)cc1`, 64%. As to `COc1cccc(NC(=O)C(Cc2ccccc2)NS(=O)(=O)c2ccc3c(c2)c(=O)n(C)c(=O)n3C)c1` (centres undefined), the survival is 79%. The result for `CCc1nc(-c2cc(S(=O)(=O)N3CCN(c4ccccc4)CC3)ccc2OC)no1` reads 51%; that for `COc1ccc(NC(c2nnc(-c3ccccc3)o2)c2ccccc2F)cc1Cl` (centres undefined), 59%.

On to `CN1CCN(C(=O)C2CCCCC2C(=O)O)CC1` (centres undefined), for which the survival is 78%. The result for `Cn1c(=O)c2c(-c3ccc(Cl)cc3)n(Cc3ccc(Cl)cc3)cc2n(C)c1=O` reads 56%; that for `CCc1ccc(C2C(C(=O)Nc3ccccc3OC)=C(C)Nc3c(C(=O)Nc4ccc(C)cc4)cnn32)cc1` (centres undefined), 68%. The result for `O=C(CSc1c2c(nc3ccc(Cl)cc13)CCCC2)N1CCN(c2ccc(Cl)cc2)CC1` reads 31% (active). The result for `COc1ccccc1CNS(=O)(=O)c1cnc(N)nc1` reads 89%; that for `CCNC(=O)c1c(NC(=O)c2nc(S(=O)(=O)CC)ncc2Cl)sc2c1CCCC2`, 34% (active). On to `CCc1nn(C(C)C(=O)N2CCN(c3cccc(C(F)(F)F)c3)CC2)c(=O)c2cc3occc3n12` (centres undefined), for which the survival is 73%. The result for `Cc1cccc(OCC(=O)Nc2ccccc2C(=O)OCc2cc(=O)n3ccsc3n2)c1` reads 77%; that for `COc1cccc2c1Oc1nc(-c3ccccc3)nc(SCC(=O)N3CCCCC3)c1C2`, 100%. Turning to `Cc1ccc(-c2csc(=Nc3ccccc3)n2CCCO)cc1`, the survival was 5% (active). On to `Cc1ccc(Cl)cc1NC(=O)COC(=O)CC(C)(C)CC1=NS(=O)(=O)c2ccccc2N1`, for which the survival was 84%.

In the case of `COCCN1C(=O)c2[nH]nc(-c3ccccc3O)c2C1c1ccc(Cl)c(Cl)c1` (centres undefined), the survival is 3% (active). Regarding `O=c1oc2cc(Br)ccc2n1CO`, the survival is 105%.

On to `COc1ccc(-c2cc(C)no2)cc1S(=O)(=O)N1CCOc2ccc(Cl)cc21`, for which the survival was 92%. `O=C(CSc1nc2c([nH]c3ccccc32)c(=O)n1-c1cccc(C(F)(F)F)c1)N1CCCC1`: the survival is 71%. The result for `CC(C)CCNC(=O)[C@@H](c1ccccc1)N1Cc2ccccc2C1=O` reads 12% (active); that for `COc1ccc(N2CCN(S(=O)(=O)c3ccc(C4CCCCC4)cc3)CC2)cc1`, 79%. The result for `COc1ccc(OC)c(NC(=O)CSC2=Nc3ccccc3C3=NC(CCC(=O)NCc4ccco4)C(=O)N23)c1` (centres undefined) reads 78%; that for `CCCCN(C)C(=O)C1CCC(Cn2c(=O)[nH]c3ccsc3c2=O)CC1` (centres undefined), 0% (active); that for `O=C(c1cccs1)c1cn(CCOc2ccccc2F)c2ccccc12`, 104%. The result for `Cc1c(Cl)cccc1-n1c(SCC(=O)NCc2ccccc2)nc2n[nH]c(C)c2c1=N` reads 126%.

For the molecule `O=C(Nc1ccc(Cl)c(Cl)c1)N1CCC(c2ccccc2)C1` (centres undefined), the survival was 81%.

On to `COC(=O)c1ccc(NC(=O)CC2C(=O)N(c3ccc(Cl)cc3)C(=O)N2Cc2cccs2)cc1` (centres undefined), for which the survival was 102%. The result for `Cc1ccc(CSc2nc3ccc(NC(=O)COc4ccccc4)cc3s2)cc1` reads 87%. Consider `CCOCCCn1c(=N)c(S(=O)(=O)c2ccccc2)cc2c(=O)n3cc(C)ccc3nc21`, for which the survival was 88%. In the case of `COc1ccc(-c2noc(N3CCN(c4cccc(C)c4C)CC3)n2)cc1OC`, the survival was 94%. The result for `CCC(C)NC(=O)CSc1nc2c(sc3ccccc32)c(=O)n1CCc1ccc(OC)c(OC)c1` (centres undefined) reads 66%; that for `O=c1c2cn[nH]c2nc(SCc2cccc(Br)c2)n1-c1ccc(Cl)cc1`, 122%. The result for `CCC(C(=O)N(C)Cc1ccccc1)n1nc(C)c2sc3ccccc3c2c1=O` (centres undefined) reads 66%; that for `CCCSc1ncc(Cl)c(C(=O)Nc2nc3ccc(C)cc3s2)n1`, 49% (active); that for `CC1CCN(S(=O)(=O)c2ccc3c(c2)N(CC(=O)NCCc2ccc(Cl)cc2)C(=O)CO3)CC1`, 87%.

Regarding `COc1ccc(Nc2nnc(-c3cc4c(ccc5ccccc54)oc3=O)s2)cc1`, the survival is 82%.

Regarding `CC(C)c1ccc(NS(=O)(=O)c2ccc3[nH]cc(C(=O)NCC4CCCO4)c(=O)c3c2)cc1` (centres undefined), the survival is 81%. As to `CC(=O)c1ccc(NC(=O)CSc2cn(CC(=O)N3CCCCC3)c3ccccc23)cc1`, the survival is 63%. The result for `O=C(Cn1ncn2c(cc3ccccc32)c1=O)NCc1ccc(F)cc1` reads 104%. For `CCOc1ccc(CNC(=O)c2ccc3nc(C(C)C)oc3c2)cc1`, the survival is 76%. The result for `O=C1CC(c2nc3ccccc3n2CCCOc2ccccc2)CN1c1ccc(F)cc1` (centres undefined) reads 97%. The result for `Cn1c(=O)c2sccc2n2c(CCCC(=O)Nc3ccc(Oc4ccc(Cl)cc4)cc3)nnc12` reads 24% (active). The result for `O=C(c1ccc(Cl)cc1)n1nc(-c2cccnc2)nc1NCc1ccc(F)cc1` reads 43% (active); that for `Cc1ccc(C)c(NC(=O)CCn2cnnn2)c1`, 148%; that for `COC(=O)C(C)Sc1cc(C)c2ccccc2n1` (centres undefined), 76%.

For `COc1cc(/C=C(\C#N)c2nc3ccc(C)cc3[nH]2)ccc1OC(C)C`, the survival was 46% (active). In the case of `N#Cc1cc2c(nc1SCC(=O)N1CCOCC1)CCC2`, the survival was 97%. The result for `NNC(=O)C(Sc1n[nH]c(=O)[nH]c1=O)c1ccccc1` (centres undefined) reads 80%. Regarding `COc1ccc(Cn2nnnc2C(C(C)C)N2CCc3ccccc32)cc1` (centres undefined), the survival was 82%. Take `CC1CCN(S(=O)(=O)c2ccc3c(c2)CCN3C(=O)Nc2ccc(Br)cc2)CC1`: the survival is 69%. As for `O=C(CN1CCN(c2ccccn2)CC1)N(c1ccccc1)c1ccc2ccccc2c1`, the survival was 59%. The result for `COc1ccccc1NC(=O)N(Cc1cc2c(C)ccc(C)c2[nH]c1=O)CC1CCCO1` (centres undefined) reads 94%; that for `COc1cc(Cl)c(C)cc1NC(=O)c1sc2nc3n(c(=O)c2c1C)CCCCC3`, 52%. The result for `Cc1cccc(CSc2ccc(-c3cccs3)nn2)c1` reads 79%; that for `COc1cccc(Nc2sc(C(=O)c3ccc(Cl)cc3)c(N)c2C(=O)NCc2ccc(C)cc2)c1`, 95%.

The values above are taken from PubChem BioAssay AID463173 (ICCB-Longwood Screening Facility, Harvard Medical School, 2010).
